From the supplement of paper PMC9135407 come the findings set out here.

Where “and” joins values, the source holds several entries; their conditions need not be identical. Identical values can stand only once. Counter-ions that a name gives are not always drawn. The campaign covered roughly 5,800 compounds. About 620 (11%) showed activity. This is one part of a sample in which actives are shown more often than they occur. A number with no mark means an inactive call.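 Rule for the calls: active = score above a cut-off or among the top three wells of a plate; in these data no inactive exceeds 0.85.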 Bounds are passed on as bounds.

This assay deals with primary human hepatic stellate cells (donor 1). The assay is described as follows: scaled lipid accumulation score (0 = DMSO-like, 1 = nortriptyline-like); higher = stronger HSC inactivation (lipid re-accumulation), active = hit call of the paper. Conditions: 48 h.
Setting [1] is: library stock concentration: 3.33 mM.
Where [2] appears, read: library stock concentration: 10 mM.
Setting [3] is: library stock concentration: 1 mM.
Where [4] appears, read: library stock concentration: 80 uM.
[5] abbreviates: library stock concentration: 400 uM.
Where [6] appears, read: library stock concentration: 2 mM.

Consider `Cn1nc2c3c(cccc31)C(=O)c1ccccc1-2` [JNK Inhibitor, Negative Control], for which the “scaled lipid accumulation score” value under setting [1] was no more than 0.

`Cc1ccc2nc(NC(=O)CSc3nc4c(c(=O)n3-c3ccccc3)SCC4)sc2c1`: the “scaled lipid accumulation score” value was no more than 0 under setting [1] and 0.76 under setting [2].

Regarding `COc1ccc(CNc2nc(N(CCO)CCO)nc3c2ncn3C(C)C)cc1` [Cdk2 Inhibitor III], under setting [1], the “scaled lipid accumulation score” value is 0.067.

Take `CCCCCCCC/C=C\CCCCCCCCCCCCCC(=O)NCCS(=O)(=O)O` [N-Nervonoyl Taurine]: the “scaled lipid accumulation score” value under setting [3] was 0.028.

Take `CCCCC[C@H](O)/C=C/[C@H]1CC[C@@H](O)[C@@H]1CCCCCCC(=O)O` [11-deoxy Prostaglandin F1.beta.]: the “scaled lipid accumulation score” value under setting [3] was no more than 0.

With `CCCCCCCCCC(=O)CC(=O)N[C@H]1CCOC1=O` [N-3-oxo-dodecanoyl-L-Homoserine lactone], the “scaled lipid accumulation score” value under setting [3] was 0.017.

As to `COc1cc2c(cc1OC)-c1cc3nc4ccccc4nc3n1C(C)(C)C2`, the “scaled lipid accumulation score” value under setting [2] was 0.923 (active).

As to `COc1cc2ncc(-c3ccccc3)nc2cc1OC` [Tyrphostin AG 1296], the “scaled lipid accumulation score” value runs as follows: under setting [1], no more than -0.009; under setting [2], no more than 0.

On to `COc1cc2ncc(-c3ccccc3)nc2cc1OC`, for which the “scaled lipid accumulation score” value is no more than 0 under setting [1] and 0.096 (library stock concentration: 18.8 mM).

With `CN(CCO)CC(O)Cn1cnc2c1c(=O)n(C)c(=O)n2C` (stereo not given), the “scaled lipid accumulation score” value under setting [2] is no more than 0.

On to `CCC1=C[C@@H]2CN(C1)Cc1c([nH]c3ccccc13)[C@@](C(=O)OC)(c1cc3c(cc1OC)N(C)[C@H]1[C@@](O)(C(=O)OC)[C@H](OC(C)=O)[C@]4(CC)C=CCN5CC[C@]31[C@@H]54)C2` [Vinorelbine], for which the “scaled lipid accumulation score” value (library stock concentration: 2.6 mM) was 0.75.

As for `c1([C@]2(C(=O)OC)c3c(c4c(cccc4)[nH]3)CN(CC5C2)CC(CC)=C5)cc6c(N(C)[C@]7([H])[C@]6(CC8)[C@]([H])(N89)[C@@](CC)(C=CC9)[C@@H](OC(=O)C)[C@]7(O)C(=O)OC)cc1OC.C(=O)(O)[C@H](O)[C@@H](O)C(=O)O.C(=O)(O)[C@H](O)` (stereo not given in full) [Vinorelbine Tartrate], the “scaled lipid accumulation score” value under setting [1] is 1.26 (active) and the “scaled lipid accumulation score” value under setting [2] is 0.863 (active).

For the compound `CCC1=C[C@H]2CN(C1)Cc1c([nH]c3ccccc13)[C@@](C(=O)OC)(c1cc3c(cc1OC)N(C)[C@H]1[C@@](O)(C(=O)OC)[C@H](OC(C)=O)[C@]4(CC)C=CCN5CC[C@]31[C@@H]54)C2.O=C(O)C(O)C(O)C(=O)O`, the “scaled lipid accumulation score” value under setting [2] is 1.52 (active).

As to `COc1ccc2c(c1)c(CC(=O)O)c(C)n2Cc1ccc(Cl)cc1` [1-(4-Chlorobenzyl)-5-methoxy-2-methylindole-3-acetic acid], the “scaled lipid accumulation score” value under setting [2] is 0.078.

With `NS(=O)(=O)C#Cc1ccccc1` [Pifithrin-mu], the “scaled lipid accumulation score” value under setting [2] was 1.02 (active).

For the compound `Nc1ccccc1S(N)(=O)=O` [2-Aminobenzenesulfonamide], the “scaled lipid accumulation score” value was no more than 0.

For `NS(=O)(=O)C#Cc1ccccc1` [Pifithrin->m], under setting [2], the “scaled lipid accumulation score” value was 1.46 (active).

In the case of `Cc1cccc(C#Cc2ccccc2)n1` [6-Methyl-2-(phenylethynyl)pyridine hydrochloride], the “scaled lipid accumulation score” value under setting [2] is no more than -0.034.

In the case of `Cc1cccc(C#Cc2ccccc2)n1` [MPEP hydrochloride], the “scaled lipid accumulation score” value under setting [2] was 0.053.

Regarding `Cc1cccc(C#Cc2ccccc2)n1`, the “scaled lipid accumulation score” value reads like this: under setting [1], no more than 0; under setting [2], 0.052.

`FC(F)(F)c1ccc(/C=C\c2cc(Cl)cc(Cl)c2)cc1`: the “scaled lipid accumulation score” value under setting [3] is no more than 0.

As for `CCCCC/C=C\C/C=C\C/C=C\C/C=C\CCCC(=O)C(F)(F)F` [Arachidonyl Trifluoromethyl Ketone], the “scaled lipid accumulation score” value under setting [3] was no more than 0.

Consider `CCCCCCCCCCCC#CC#CC#CC#CC(=O)O` [Eicosatetraynoic Acid], for which the “scaled lipid accumulation score” value under setting [3] is no more than 0.

In the case of `COc1cc(OC)c(/C=C/S(=O)(=O)Cc2ccc(OC)c(NCC(=O)O)c2)c(OC)c1`, the “scaled lipid accumulation score” value was no more than -0.016 under setting [4]; no more than -0.016 under setting [5]; 0.096 under setting [6]; 0.068 under setting [1]; 0.138 and 0.063 under setting [2].

Turning to `CC(C)NCC(O)COc1ccc(CC(N)=O)cc1` (racemic) [(RS)-Atenolol], under setting [2], the “scaled lipid accumulation score” value was 0.043.

`COc1ccc2c(c1)C(=O)N(CCc1ccc(S(=O)(=O)NC(=O)NC3CCCCC3)cc1)C(=O)C2(C)C` [Gliquidone]: the “scaled lipid accumulation score” value was no more than 0.

Take `CN1CCC(NC(=O)C2=CC(=C3C(O)=CC(=O)C=C3Oc3ccc([N+](=O)[O-])cc3)ON2)CC1`: under setting [2], the “scaled lipid accumulation score” value was 0.976 (active).

`CN1CCC(NC(=O)c2cc(-c3c(O)cc(O)cc3Oc3ccc([N+](=O)[O-])cc3)on2)CC1`: under setting [1], the “scaled lipid accumulation score” value was 0.756.

In the case of `CCCCCC=CCC=CCC=CCC=CCCCC(=O)OCC(O)CO` (stereo not given) [1-Arachidonoyl Glycerol], the “scaled lipid accumulation score” value under setting [3] was 0.012.

Consider `CCCCC/C=C\C[C@H](O)/C=C/C=C\C/C=C\CCCC(=O)O`, for which the “scaled lipid accumulation score” value (library stock concentration: 100 uM) is no more than -0.021.

With `Cc1cc2c(OCC(CNC(C)(C)C)OC(=O)c3ccccc3)cccc2[nH]1` (stereo not given) [Bopindolol malonate], the “scaled lipid accumulation score” value (library stock concentration: 5.3 mM) was no more than -0.006.

For `COc1cc(/C=C/C(=O)O)ccc1O` [Ferulic Acid], the “scaled lipid accumulation score” value reads like this: under setting [1], no more than 0; under setting [2], no more than 0.

On to `COc1cc(/C=C/C(N)=O)cc(OC)c1OC`, for which the “scaled lipid accumulation score” value under setting [2] was 0.006.

`COc1ccc(/C=C\c2cc(OC)c(OC)c(OC)c2)cc1O` [Combrestatin A4]: the “scaled lipid accumulation score” value under setting [3] was 0.237 (active).

On to `COc1cc(/C=C/C(=O)O)ccc1O` [Ferulic acid], for which the “scaled lipid accumulation score” value under setting [2] is no more than 0.

With `Nc1[nH]nc2nc3ccccc3nc12`, the “scaled lipid accumulation score” value under setting [2] was no more than -0.006.

For the compound `CC(C)[C@H](N)C(=O)OCC(CO)OCn1cnc2c(=O)[nH]c(N)nc21` (stereo not given in full) [Valganciclovir HCl], the “scaled lipid accumulation score” value by setting is: under setting [1], no more than 0; under setting [2], 0.028.

Take `COC(=O)C(Cc1ccc(OCCn2c(=O)sc3cc(C(=O)c4ccccc4)ccc32)cc1)C(=O)OC`: the “scaled lipid accumulation score” value under setting [2] is no more than 0.

With `CCCCN(CC)c1nc(C)nc2c1c(C)cn2-c1c(C)cc(C)cc1C`, under setting [2], the “scaled lipid accumulation score” value was 0.047.

As to `Cc1ccc(NC(=O)c2ccc(CN3CCN(C)CC3)cc2)cc1Nc1nc(-c2cccnc2)cs1` [Masitinib (AB1010, Masivet) (10 mM)], the “scaled lipid accumulation score” value under setting [2] is 0.755.

`Cc1ccc(NC(=O)c2ccc(CN3CCN(C)CC3)cc2)cc1Nc1nc(-c2cccnc2)cs1` [Masitinib] [listing 1 of 2 here]: the “scaled lipid accumulation score” value is no more than -0.009 under setting [4], 0.153 under setting [5] and 0.121 under setting [6].

With `Cc1ccc(NC(=O)c2ccc(CN3CCN(C)CC3)cc2)cc1Nc1nc(-c2cccnc2)cs1` [Masitinib (AB1010, Masivet) (0.4 mM)], the “scaled lipid accumulation score” value under setting [5] is 0.487.

Regarding `Cc1cc(C)c(-c2csc(NC(=O)c3ccccc3)n2)c(C)c1`, the “scaled lipid accumulation score” value by setting is: under setting [1], no more than -0.009; under setting [2], 0.033.

On to `Cc1ccc(-c2csc(NC(=O)c3ccccc3)n2)c(C)c1`, for which the “scaled lipid accumulation score” value runs as follows: under setting [1], no more than -0.009; under setting [2], no more than 0.

As to `Cc1ccc(NC(=O)c2ccc(CN3CCN(C)CC3)cc2)cc1Nc1nc(-c2cccnc2)cs1` [Masitinib] [listing 2 of 2 here], under setting [2], the “scaled lipid accumulation score” value was 1.07 (active).

Turning to `Cc1ccc(NC(=O)c2ccc(CN3CCN(C)CC3)cc2)cc1Nc1nc(-c2cccnc2)cs1` [Masitinib (AB1010, Masivet) (2 mM)], the “scaled lipid accumulation score” value under setting [6] was 1.37 (active).

In the case of `Cc1ccc(NC(=O)c2ccc(CN3CCN(C)CC3)cc2)cc1Nc1nc(-c2cccnc2)cs1` [Masitinib (AB1010)], the “scaled lipid accumulation score” value is 1.13 (active) under setting [1] and 0.856 (active) under setting [2].

As to `CCCCCCCCCCCCCCCC(=O)C1=C(O)[C@@H](CO)OC1=O`, the “scaled lipid accumulation score” value (library stock concentration: 13.6 mM) was no more than -0.012.

Turning to `CC1(C)[C@H]2CC[C@]1(CS(=O)(=O)O)C(=O)C2=Cc1ccc(C=C2C(=O)[C@@]3(CS(=O)(=O)O)CC[C@@H]2C3(C)C)cc1`, the “scaled lipid accumulation score” value under setting [2] is no more than 0.

Turning to `O=C1NC(=O)/C(=C\c2cccc(C(F)(F)F)c2)S1` [PIM12 kinase inhibitor V], the “scaled lipid accumulation score” value under setting [4] was no more than -0.001, the “scaled lipid accumulation score” value under setting [5] is no more than -0.001, the “scaled lipid accumulation score” value under setting [6] is no more than -0.001 and the “scaled lipid accumulation score” value under setting [2] is 0.011.

For `CCCCCC(=O)CC[C@@H]1[C@@H](CCCCCCC(=O)O)[C@@H](O)C[C@H]1O` [13,14-dihydro-15-keto Prostaglandin F1.alpha.], the “scaled lipid accumulation score” value under setting [3] is no more than 0.

With `O=[N+]([O-])c1cc(Cl)ccc1S(=O)(=O)N1CCN(Cc2ccccc2)CC1`, under setting [2], the “scaled lipid accumulation score” value was 0.048.

Consider `CN(C)c1cnccn1`, for which the “scaled lipid accumulation score” value under setting [2] is no more than 0.

Regarding `CCCCC[C@](C)(O)/C=C/[C@H]1[C@H](O)CC(=O)[C@@H]1C/C=C\CCCC(=O)O` [15(S)-15-methyl Prostaglandin E2], the “scaled lipid accumulation score” value under setting [3] was no more than 0.

`CCc1cc2c(cc1N1CCC(N3CCOCC3)CC1)C(C)(C)c1[nH]c3cc(C#N)ccc3c1C2=O` [listing 1 of 2 here]: the “scaled lipid accumulation score” value runs as follows: under setting [4], no more than -0.016; under setting [5], no more than -0.016; under setting [6], 0.126.

Regarding `N#Cc1ccc2[nH]c(O)c(-c3ccc(CN4CCOCC4)cn3)c2c1`, the “scaled lipid accumulation score” value was 0.477 under setting [1] and 0.769 under setting [2].

Take `CCc1cc2c(cc1N1CCC(N3CCOCC3)CC1)C(C)(C)c1[nH]c3cc(C#N)ccc3c1C2=O` [listing 2 of 2 here]: the “scaled lipid accumulation score” value under setting [2] was 1.17 (active).

With `CC#CCOC(=O)C1=CCCN(C)C1` [Arecaidine but-2-ynyl ester tosylate], the “scaled lipid accumulation score” value under setting [2] is no more than 0.

As for `CCOC(=O)[C@H](CCc1ccccc1)N[C@@H](C)C(=O)N1Cc2cc(OC)c(OC)cc2C[C@H]1C(=O)O` [Moexipril hydrochloride], the “scaled lipid accumulation score” value under setting [2] is 0.011.

As to `CCOC(=O)[C@H](CCc1ccccc1)N[C@@H](C)C(=O)N1Cc2cc(OC)c(OC)cc2C[C@H]1C(=O)O` [Moexipril HCl], the “scaled lipid accumulation score” value was no more than 0 under setting [1] and no more than 0 under setting [2].

For `CO[C@H]1C[C@H](O[C@H]2[C@H](C)[C@@H](O[C@@H]3O[C@H](C)C[C@H](N(C)C)[C@H]3O)[C@@H](C)C[C@@]3(CO3)C(=O)[C@H](C)[C@@H](O)[C@@H](C)[C@@H](C)OC(=O)[C@@H]2C)O[C@@H](C)[C@@H]1O` [Oleandomycin phosphate], the “scaled lipid accumulation score” value is no more than 0. Further, the “scaled lipid accumulation score” value under setting [2] was no more than 0.
